The panel holds about 83,000 compounds, 20% with a hit somewhere; the sample as a whole holds those more often.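 Compound tested at a single concentration for 48 hours in 96-well plates; a percent growth value below 10 was scored as active.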
Columns and labels:
Assay in all cases: NCI-60 one-dose screen, 48 h (100 = growth as untreated, 0 = no growth, -100 = all killed)
[1] = system: DU-145 prostate; conditions: 10 µM unless noted
[2] = system: K-562 leukemia; conditions: 10 µM unless noted
[3] = system: MDA-MB-231 breast; conditions: 10 µM unless noted
[4] = system: RXF 393 renal; conditions: 10 µM unless noted
[5] = system: SF-268 CNS; conditions: 10 µM unless noted
[6] = system: SF-295 CNS; conditions: 10 µM unless noted
[7] = system: SF-539 CNS; conditions: 10 µM unless noted
[8] = system: UACC-257 melanoma; conditions: 10 µM unless noted
[9] = system: M14 melanoma; conditions: 10 µM unless noted
[10] = system: HCT-15 colon; conditions: 10 µM unless noted
[11] = system: HT29 colon; conditions: 10 µM unless noted
[12] = system: SNB-75 CNS; conditions: 10 µM unless noted
[13] = system: SNB-19 CNS; conditions: 10 µM unless noted
[14] = system: U251 CNS; conditions: 10 µM unless noted
[15] = system: PC-3 prostate; conditions: 10 µM unless noted
[16] = system: SK-MEL-5 melanoma; conditions: 10 µM unless noted
[17] = system: UACC-62 melanoma; conditions: 10 µM unless noted
[18] = system: LOX IMVI melanoma; conditions: 10 µM
[19] = system: SK-MEL-28 melanoma; conditions: 10 µM unless noted
[20] = system: MALME-3M melanoma; conditions: 10 µM unless noted

Measured: growth

C1=NCCc2ccccc21
inactive: [1] 111% | [2] 107% | [3] 99% | [4] 104% | [5] 95% | [6] 100% | [7] 96.5% | [8] 94.8% | [9] 94.2% | [10] 107% | [11] 117% | [12] 76.4% | [13] 109% | [14] 92.9% | [15] 87.7% | [16] 95.3% | [17] 114% | [18] 100% | [19] 110%

O=C(OCc1ccccc1)n1nnc2ccccc21
inactive: [1] 112% | [2] 107% | [3] 96.6% | [4] 113% | [5] 104% | [6] 99.2% | [7] 105% | [8] 97.2% | [9] 98.7% | [10] 104% | [11] 106% | [12] 90.2% | [13] 112% | [14] 99.2% | [15] 104% | [16] 105% | [17] 94.4% | [18] 99.6% | [19] 101%

Cc1cccc2ccccc12
inactive: [1] 114% | [20] 103% | [3] 101% | [4] 111% | [5] 102% | [6] 97.4% | [7] 89.8% | [8] 101% | [9] 97.7% | [10] 92.9% | [11] 95.8% | [12] 86.8% | [13] 103% | [14] 102% | [15] 95.5% | [16] 100% | [17] 103% | [18] 99.4% | [19] 98.2%

CS(=O)(=O)c1ccc(/C=C\C(=O)O)cc1
inactive: [1] 104% | [2] 122% | [3] 110% | [4] 95.7% | [5] 94.1% | [6] 103% | [7] 91.8% | [8] 99.7% | [9] 94.9% | [10] 96.1% | [11] 104% | [12] 80.2% | [13] 102% | [14] 104% | [15] 98.1% | [16] 99.5% | [17] 111% | [18] 98% | [19] 105%

O=S(=O)(O)c1ccc(O)c(C2CCCCC2)c1
inactive: [1] 112% | [2] 123% | [3] 112% | [4] 105% | [5] 105% | [6] 100% | [7] 98.2% | [8] 99.3% | [9] 101% | [10] 96.6% | [11] 98.6% | [12] 77.2% | [13] 104% | [14] 96.6% | [15] 98.5% | [16] 101% | [17] 109% | [18] 105% | [19] 110%

c1cc(CNCCNCc2ccncc2)ccn1
inactive: [1] 115% | [2] 108% | [3] 104% | [4] 107% | [5] 104% | [6] 104% | [7] 105% | [8] 93.7% | [9] 109% | [10] 110% | [11] 109% | [12] 92.5% | [13] 104% | [14] 101% | [15] 92.1% | [16] 107% | [17] 101% | [19] 101%

COc1ccc(Br)c2c1C(=O)CC2
inactive: [1] 127% | [20] 113% | [3] 106% | [5] 91.3% | [6] 111% | [7] 106% | [8] 119% | [9] 110% | [10] 110% | [11] 106% | [12] 99.6% | [13] 108% | [14] 107% | [15] 96.6% | [16] 109% | [17] 90.4% | [18] 104% | [19] 135%

CCOc1ccc2c(c1)c(C)cc(C)[n+]2CC
inactive: [2] 47.2% | [20] 101% | [3] 91.3% | [4] 96.3% | [5] 95.2% | [6] 54.3% | [7] 88.7% | [8] 76% | [9] 102% | [10] 112% | [11] 81.8% | [12] 71.2% | [13] 64.8% | [14] 45.7% | [15] 48.7% | [16] 78.3% | [17] 92.8% | [18] 73.8% | [19] 102%

CC(=O)C1C(=O)C(=O)N(c2ccc(Cl)c(Cl)c2)C1=O (centres undefined)
inactive: [2] 108% | [20] 92.4% | [3] 101% | [4] 110% | [5] 99.8% | [6] 96.7% | [7] 99.5% | [8] 109% | [9] 93.7% | [10] 93.8% | [11] 107% | [12] 78.3% | [13] 107% | [14] 101% | [15] 96.9% | [16] 107% | [17] 101% | [18] 94.4% | [19] 103%
